Compound activity (PubChem)
Rows were chosen to be rich in hits. Some 10% of all compounds tested hit in one or more screens of this group.
NIH3T3 tox: Cytotoxic Profiling in NIH 3T3 Cell Line of Diverse Libraries Using Quantitative High-Throughput Screening. NIH 3T3 viability, CellTiter-Glo ATP luminescence, 48-72 h. Potency, µM (highest dose often 96.7 µM), for the others: top-dose activity change, negative = cytotoxicity, actives largely listed as inhibitors. 94,000 tested, 4.3% active. AID 1345082, 2018; also: nearly all actives have a fitted effect of over 55% in size
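Cytotoxicity was measured by CellTiter-Glo ATP luminescence after 48 or 72 h compound exposure at 37 °C. Mouse NIH 3T3 fibroblasts were seeded at 400 cells/well and dosed by 23 nL pin transfer.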
hNpr1 antagonist: Natriuretic polypeptide receptor (hNpr1) antagonism - Primary qHTS; HEK293 hNpr1 GloSensor cGMP, ANP-stimulated luminescence; AID 1347048, 2019; Atrial natriuretic peptide receptor 1 (Homo sapiens), P16066; Potency, µM (titrated, usually from 46.3 µM), for inactives: at the highest dose activity change, negative = inhibition, most hits filed as inhibitors; 76,000 tested, 1.6% active; calls by dose curve; also: nearly all actives have a fitted effect of over 60% in size
Target sequence (P16066 whole entry, looked up): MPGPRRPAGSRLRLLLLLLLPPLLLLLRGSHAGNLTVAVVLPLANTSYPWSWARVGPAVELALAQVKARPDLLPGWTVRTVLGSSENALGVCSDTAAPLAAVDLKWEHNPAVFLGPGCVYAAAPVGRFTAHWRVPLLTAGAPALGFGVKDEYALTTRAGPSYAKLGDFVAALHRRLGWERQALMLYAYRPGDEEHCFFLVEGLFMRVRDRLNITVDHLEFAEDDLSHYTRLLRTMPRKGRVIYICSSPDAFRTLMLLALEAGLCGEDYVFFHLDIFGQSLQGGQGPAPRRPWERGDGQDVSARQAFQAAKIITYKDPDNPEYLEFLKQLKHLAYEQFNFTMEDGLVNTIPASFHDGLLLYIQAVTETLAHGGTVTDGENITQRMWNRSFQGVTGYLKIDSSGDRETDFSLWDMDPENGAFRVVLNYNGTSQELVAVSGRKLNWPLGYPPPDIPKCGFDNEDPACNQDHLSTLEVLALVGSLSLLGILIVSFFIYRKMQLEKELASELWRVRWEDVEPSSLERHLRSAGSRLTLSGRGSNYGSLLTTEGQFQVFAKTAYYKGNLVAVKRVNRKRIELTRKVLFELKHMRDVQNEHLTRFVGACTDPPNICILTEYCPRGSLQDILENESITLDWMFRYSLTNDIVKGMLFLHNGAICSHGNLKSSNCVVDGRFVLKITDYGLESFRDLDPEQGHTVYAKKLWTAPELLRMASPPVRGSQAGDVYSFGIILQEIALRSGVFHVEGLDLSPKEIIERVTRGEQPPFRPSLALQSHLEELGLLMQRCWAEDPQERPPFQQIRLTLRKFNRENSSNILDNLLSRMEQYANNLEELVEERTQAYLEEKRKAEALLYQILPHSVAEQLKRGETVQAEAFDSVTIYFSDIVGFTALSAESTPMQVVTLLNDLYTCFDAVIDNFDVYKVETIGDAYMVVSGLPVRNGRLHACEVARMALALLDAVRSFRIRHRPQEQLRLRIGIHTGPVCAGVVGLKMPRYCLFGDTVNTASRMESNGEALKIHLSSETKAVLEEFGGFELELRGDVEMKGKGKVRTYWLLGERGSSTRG
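Compound pre-incubated 30 min at room temperature on GloSensor-loaded HEK293 cells stably carrying hNpr1 and the pGS-40F cGMP biosensor. Stimulation uses hNppA at 0.1 nM final; luminescence is taken at baseline and 20 min post-agonist.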
GPT2 inh: Primary qHTS assay for inhibitors of Glutamate pyruvate transaminase 2 (GPT2) | AID 1671188, 2021 | Recombinant GPT2, coupled pyruvate oxidase/HRP Amplex Red fluorescence | 100,000 tested, 0.25% active | Potency, µM (doses to about 57.7 µM), without a hit: top-dose activity change, negative = inhibition, hits mostly inhibitors; also: nearly all actives have a fitted effect of over 60% in size
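GPT2 10ng/uL, a-KG 250uM, L-Ala 2mM, HEPES pH7.5 + 0.0001% Tween; 30 min RT. Then Amplex mix (PO/HRP/ThPP), 30 min RT dark, fluorescence. AOA 50uM used as positive control.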
FLuc inh: Firefly luciferase inhibition profiling of diverse chemical library using quantitative high-throughput screening | Luciferin 4-monooxygenase (Photinus pyralis), P08659 | purified P. pyralis luciferase, luminescence, biochemical | Potency, µM (doses to about 115 µM), usual class: inhibitors | 76,000 tested, 2.5% active | AID 1347043, 2019; also: nearly all actives have a fitted effect of over 65% in size
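Cell-free enzyme assay, 10nM P. pyralis luciferase, luciferin and ATP each at 10uM. Inhibition profiled over a 6-point titration, read as luminescence.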
HEK cytotox: Cytotoxic Profiling in HEK 293 Cell Line of Diverse Libraries Using Quantitative High-Throughput Screening; HEK 293 viability, ATP luminescence (CellTiter-Glo), 48-72 h; Potency, µM (highest dose often 115 µM), inactives show at the highest dose activity change, negative = cytotoxicity, actives largely listed as inhibitors; 94,000 tested, 6.6% active; also: nearly all actives have a fitted effect of over 60% in size
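Cells seeded first (HEK 293, 250 cells/well), then compound added by pintool. Incubation ran 48 or 72 hr at 37 degree Celsius. CellTiter-Glo was added and luminescence imaged after 10 min at room temperature.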
* = called active by the depositor; i = inactive; ? = inconclusive; . = not tested or not shown; [ ] = another dose, or the depositor's remark. Unless noted, calls follow the shape of the dose curve; as a rule, active = well fitted curve in the direction sought with a large enough effect; inconclusive = small, poorly fitted or top-dose-only effect, or another doubt; inactive = no such curve, though single readings can be large; an effect the other way counts as inactive or inconclusive. % is scaled to controls: 0 for no effect and ±100 for the full control effect; potency is read from the fitted curve at half-maximal effect.

SMILES | NIH3T3 tox | hNpr1 antagonist | GPT2 inh | FLuc inh | HEK cytotox
O=C(c1ccc(Cl)nc1)N1CCN(c2ccc3nnc(C4CC4)n3n2)CC1 | -28.8% | . | . | . | -3.0%
CN1CCC(N2CCC(O)(c3csc(CN4CCc5ccccc5C4)n3)CC2)CC1 | 56.2µM* | 4.2%[70.6 µM] | 0.0%[88.5 µM] | i | 39.8µM*
Cn1ncc2c(C(=O)NCc3ccc(F)c(F)c3)cc(C(C)(C)C)nc21 | ? | . | i | . | 56.2µM*
COc1ccc(CCNC(=O)c2cn3cc(-c4ccccc4)sc3n2)cc1 | -18.4% | . | i | . | -24.1%
O=C(CCCc1ccccc1)N1CCC(C2CCNC2)CC1 (stereo unspecified) | 0.8% | 1.1% | i | 35.5µM* | -19.1%
COc1ccc(-n2c(=O)c(C(=O)N3CCOCC3)nc3cccnc32)cc1 | -18.7% | . | -4.1% | . | -6.2%
Cc1ccccc1CN1Cc2nc(OCc3cccnc3)ccc2OCC1=O | ? | ? | -12.1%[88.5 µM] | i | ?
CN1CC(C(=O)NCc2cccc(F)c2)NC1=O (stereo unspecified) | -21.9%[138 µM] | . | 0.2%[88.5 µM] | . | -28.3%[172 µM]
CN(C)c1ccc(-c2nnc([C@H]3CCN(C(=O)c4ccccn4)C3)o2)cc1 | -12.4%[174 µM] | -15.0%[70.6 µM] | i | 20µM* | ?
COc1ccc(-c2nc(C(C)C)nc3c2CCN(C(=O)C(C)(C)C)CC3)cc1 | -32.6% | 4.6% | ? | i | ?
O=C(NCCNC(=O)c1cccc(-c2ccsc2)c1)NC1CCCC1 | -24.9% | . | 4.5% | . | ?
c1ccc(-c2nc3ccncc3[nH]2)cc1 | ? | -13.1%[70.6 µM] | 3.3%[88.5 µM] | ? | ?
O=C(c1ccc(C(F)(F)F)cc1)N1CCC2(CC1)C(=NC1CCCC1)NC(=O)N2c1cccnc1 | 35.5µM* | . | i | . | i
CN1CCCC2(C1)CN(Cc1cccnc1)c1ccc(C(=O)Nc3ccccc3)cc12 (stereo unspecified) | 89.1µM* | 4.0%[70.6 µM] | -0.6%[88.5 µM] | i | ?
O=C(NC1CCN(c2cc(-c3ccc(F)cc3)[nH]n2)C1)c1cc(Cl)ccc1F (stereo unspecified) | 35.5µM* | -17.5% | -6.4% | i | ?
O=C(NCC1CC1)c1nc2c(o1)CCN(Cc1cccc(O)c1)CC2 | 100µM* | 4.3%[70.6 µM] | i | ? | ?
Cc1ccccc1Cn1cc(-c2ccncc2)cc1C(=O)Nc1ccc2c(c1)OCO2 | ? | -16.0% | i | ? | 35.5µM*
Cc1nc(-c2ccc(Cl)cc2)n(CC(=O)Nc2cccc(C(F)(F)F)c2)c(=O)c1CCO | ? | -1.0% | i | i | 39.8µM*
Cc1noc([C@@H]2C[C@H](NC(=O)Nc3cccc(F)c3)CN2C)n1 | ? | 3.1%[70.6 µM] | -10.1%[88.5 µM] | i | -20.3%[172 µM]
CCN1c2cc(C(=O)Nc3ccc(C)c(C)c3)ccc2C(=O)N2CCCCC21 (stereo unspecified) | 28.2µM* | -10.4% | i | i | 28.2µM*
COc1ccccc1-c1cc2c(ccn2C)c(C(=O)NCCN2CCNC2=O)n1 | 100µM* | 0.4%[70.6 µM] | -14.4%[88.5 µM] | i | -27.9%[172 µM]
O=C(NCc1nnc2c(-c3nc(C4CC4)no3)cccn12)c1ccc(F)cc1Cl | -3.2% | 0.1% | 3.1% | i | i
O=C(NC1CC1)C1CCCN(c2nccc(Nc3ccccc3F)n2)C1 (stereo unspecified) | 89.1µM* | . | i | . | ?
CSc1ccc(-c2cccc(C(=O)NCCNC(=O)c3ccccc3Cl)c2)cc1 | ? | . | i | . | ?
